# Where “and” joins values, the source holds several entries; their conditions need not be identical. Equal entries are not always repeated. Calls of active or inactive are those of the source. Unless noted, the rule behind the calls is not given here.
# Key:
# [1] = compounds altering viability of human ES cells (AID 493140); conditions: human embryonic stem cell survival screen; stronger effect = higher value;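 note: cells exposed to compounds for four days before counting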
# [2] = P. berghei load reduction in hepatocytes – cell-based, HepG2, luciferase luminescence, HepG2 viability, primary screen (AID 624349; in the data active = parasite load remaining mostly below about 12%, no sharp cut-off; inactive = mostly above about 10%;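 note: 100% = mean of DMSO negative control wells on the same plate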); conditions: P. berghei liver stage in HepG2, luciferase luminescence, concentration not given here; parasite load remaining: stronger effect = lower value; viability: measured here: HepG2 viability without parasites
# [3] = test system: Aerobactin synthetase IucA (Klebsiella pneumoniae); assay: inhibition of K. pneumoniae IucA enzyme – biochemical, Tocris library, absorbance (AID 1345561); conditions: purified IucA enzyme assay, absorbance (OD) read-out; stronger effect = lower value;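 tested at 8 µM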;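 note: 100% = enzyme without compound and 0% = no enzyme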
# [4] = viability loss with induced miR-34 in A549 – imaging, A549 dox-inducible miR-34, nuclei and caspase counts, primary screen (AID 1347080;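 active = compounds whose cell count with miR-34 switched on is under 0.7 times the count with it off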); conditions: A549 miR-34 inducible, Hoechst nuclei count, 48 h
# [5] = chitosan synthesis blockers in C. neoformans – flow cytometry, Cibacron Brilliant Red staining (AID 1347148); conditions: Cryptococcus neoformans chitosan, stronger effect = lower value; at 10 µM unless noted;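 note: compound exposure lasted three days at 37 degrees C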
# [6] = MELAS cybrid and Rieske KO viability enhancers – cell-based, MELAS cybrids, Rieske KO mouse fibroblasts, CellTiter-Glo, primary screen (AID 1508586;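 active = mean z-score across replicates of 1.96 or higher in either the MELAS or the Rieske mutant cell line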;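 note: z relative to plate mean and SD of compound and empty wells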); conditions: low glucose
# [7] = drug combination growth inhibition, ovarian cancer – cell-based, oncology-focused library, rucaparib conditional, profiling panel (AID 1508598;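 active = normalized viability below 100% at a tested concentration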); conditions: patient-derived ovarian cancer cells, CellTiter-Glo viability, 144 h, stronger effect = lower value
# [8] = galactose survival enhancers in mitochondrial complex I cybrids – cell-based, galactose medium, ATP luminescence, primary screen (AID 1645843;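 active = z-score of at least 1.8 in each of two replicates, scored against plate mean and spread of sample wells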;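 note: positive z means more ATP and so rescue of galactose-driven cybrid death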); conditions: complex I mutant cybrid cells, 72 h, stronger effect = higher value
# [9] = compounds altering circadian rhythm period length – cell-based, LOPAC library, luminescence reporter (AID 2774); conditions: circadian reporter cells, at 7 µM, actives lie on both sides;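 note: values are relative to mean of DMSO wells on each plate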
# [10] = test system: Hepatitis C virus NS3 helicase; assay: blockers of NS3h binding to ssDNA – biochemical, fluorescence polarization, LOPAC1280 library, primary screen (AID 687035; in the data active = inhibition above about 37%); conditions: Purified HCV NS3 helicase, Cy5-dT15 ssDNA binding fluorescence polarization; stronger effect = higher value; concentration not given here
# [11] = compounds altering Cy5-DNA-NS3h complex signal – biochemical, LOPAC1280, artefact control for HCV NS3 helicase inhibitor project (AID 687037); conditions: Cy5-DNA-NS3h complex fluorescence interference counterscreen
# [12] = blockers of cellular phospholipid synthesis – cell-based, LOPAC library, screen 4, primary screen (AID 1347384); conditions: animal cells, phospholipid biosynthesis inhibition screen; at 10 µM
# [13] = stronger effect = lower value, cell number ratio, induced over uninduced
# [14] = measured here: relative caspase fold change +Dox/-Dox
# [15] = measured here: total cells with miR-34 induction, stronger effect = lower value
# [16] = measured here: total cells without miR-34 induction
structure (smiles),measurement,setting,value
CN(C)CCCn1cc(C2=C(c3c[nH]c4ccccc34)C(=O)NC2=O)c2ccccc21,survival,[1],60.4 (inactive)
same,parasite load remaining,[2],40.8% (inactive)
same,viability,[2],101%
same,remaining activity,[3],99.8% (inactive)
same,fold change,[4]; [13],1.07 (inactive) and 1 (inactive) and 1.3 (inactive)
same,fold change,[4]; [14],0.742 and 0.718 and 1.02
same,cell count,[4]; [15],1180 and 5040 and 4700
same,cell count,[4]; [16],1100 and 5040 and 3620
same,fold fluorescence,[5],5.95 [at 121.2 µM] (inactive)
same,z-score,"[6]; MELAS cybrid survival, CellTiter-Glo 48 h, stronger effect = higher value",-0.455 (inactive)
same,z-score,"[6]; Rieske KO mouse fibroblast survival, CellTiter-Glo 72 h",-0.16
same,viability,"[7]; at 0.000305 µM, OCI-C5x cells, with rucaparib 10 µM, 100% = cells with rucaparib alone",111% (inactive)
same,viability,"[7]; at 0.000305 µM, OCI-C5x cells, without rucaparib",113% (inactive)
same,viability,"[7]; at 0.000305 µM, OCI-P5x cells, with rucaparib 20 µM, 100% = cells with rucaparib alone",94.2% (active)
same,viability,"[7]; at 0.000305 µM, OCI-P5x cells, without rucaparib",96.8% (active)
same,viability,"[7]; at 0.00122 µM, OCI-C5x cells, with rucaparib 10 µM, 100% = cells with rucaparib alone",124% (inactive)
same,viability,"[7]; at 0.00122 µM, OCI-C5x cells, without rucaparib",118% (inactive)
same,viability,"[7]; at 0.00122 µM, OCI-P5x cells, with rucaparib 20 µM, 100% = cells with rucaparib alone",102% (inactive)
same,viability,"[7]; at 0.00122 µM, OCI-P5x cells, without rucaparib",96% (active)
same,viability,"[7]; at 0.00488 µM, OCI-C5x cells, with rucaparib 10 µM, 100% = cells with rucaparib alone",118% (inactive)
same,viability,"[7]; at 0.00488 µM, OCI-C5x cells, without rucaparib",118% (inactive)
same,viability,"[7]; at 0.00488 µM, OCI-P5x cells, with rucaparib 20 µM, 100% = cells with rucaparib alone",104% (inactive)
same,viability,"[7]; at 0.00488 µM, OCI-P5x cells, without rucaparib",101% (inactive)
same,viability,"[7]; at 0.0195 µM, OCI-C5x cells, with rucaparib 10 µM, 100% = cells with rucaparib alone",118% (inactive)
same,viability,"[7]; at 0.0195 µM, OCI-C5x cells, without rucaparib",108% (inactive)
same,viability,"[7]; at 0.0195 µM, OCI-P5x cells, with rucaparib 20 µM, 100% = cells with rucaparib alone",103% (inactive)
same,viability,"[7]; at 0.0195 µM, OCI-P5x cells, without rucaparib",105% (inactive)
same,viability,"[7]; at 0.0781 µM, OCI-C5x cells, with rucaparib 10 µM, 100% = cells with rucaparib alone",113% (inactive)
same,viability,"[7]; at 0.0781 µM, OCI-C5x cells, without rucaparib",120% (inactive)
same,viability,"[7]; at 0.0781 µM, OCI-P5x cells, with rucaparib 20 µM, 100% = cells with rucaparib alone",101% (inactive)
same,viability,"[7]; at 0.0781 µM, OCI-P5x cells, without rucaparib",105% (inactive)
same,viability,"[7]; at 0.313 µM, OCI-C5x cells, with rucaparib 10 µM, 100% = cells with rucaparib alone",120% (inactive)
same,viability,"[7]; at 0.313 µM, OCI-C5x cells, without rucaparib",134% (inactive)
same,viability,"[7]; at 0.313 µM, OCI-P5x cells, with rucaparib 20 µM, 100% = cells with rucaparib alone",108% (inactive)
same,viability,"[7]; at 0.313 µM, OCI-P5x cells, without rucaparib",109% (inactive)
same,viability,"[7]; at 1.25 µM, OCI-C5x cells, with rucaparib 10 µM, 100% = cells with rucaparib alone",122% (inactive)
same,viability,"[7]; at 1.25 µM, OCI-C5x cells, without rucaparib",130% (inactive)
same,viability,"[7]; at 1.25 µM, OCI-P5x cells, with rucaparib 20 µM, 100% = cells with rucaparib alone",116% (inactive)
same,viability,"[7]; at 1.25 µM, OCI-P5x cells, without rucaparib",109% (inactive)
same,viability,"[7]; at 5 µM, OCI-C5x cells, with rucaparib 10 µM, 100% = cells with rucaparib alone",109% (inactive)
same,viability,"[7]; at 5 µM, OCI-C5x cells, without rucaparib",146% (inactive)
same,viability,"[7]; at 5 µM, OCI-P5x cells, with rucaparib 20 µM, 100% = cells with rucaparib alone",101% (inactive)
same,viability,"[7]; at 5 µM, OCI-P5x cells, without rucaparib",105% (inactive)
same,z-score,[8],-0.475 (inactive)
CC(C)(C)c1cc(O)c(C(C)(C)C)cc1O,remaining activity,[3],129% (inactive)
same,fold change,[4]; [13],1.1 (inactive) and 0.907 (inactive)
same,fold change,[4]; [14],1.08 and 0.716
same,cell count,[4]; [15],1530 and 6190
same,cell count,[4]; [16],1390 and 6820
same,fold fluorescence,[5],11.1 [at 224.9 µM] (inactive)
same,z-score,[8],-0.7 (inactive)
CC#CCOC(=O)c1c(C)nc2sc3c(c2c1N)CCC(O)C3 (stereo unspecified),period change,[9],-0.09 h (inactive)
same,inhibition,[10],-3% (inactive)
same,fluorescence ratio (interference),[11],1 (inactive)
same,remaining activity,[3],102% (inactive)
same,fold change,[4]; [13],0.861 (inactive) and 0.824 (inactive)
same,fold change,[4]; [14],0.901 and 1
same,cell count,[4]; [15],7740 and 5720
same,cell count,[4]; [16],8990 and 6940
same,outcome,[12],inactive
same,z-score,[8],-1.22 (inactive) and -0.71 (inactive)
Cc1nc2c(OCc3ccccc3)cccn2c1CC#N,period change,[9],-0.02 h (inactive)
same,inhibition,[10],1% (inactive)
same,fluorescence ratio (interference),[11],1 (inactive)
same,remaining activity,[3],113% (inactive)
same,fold change,[4]; [13],1.04 (inactive) and 0.99 (inactive)
same,fold change,[4]; [14],1.18 and 1.15
same,cell count,[4]; [15],9420 and 8410
same,cell count,[4]; [16],9080 and 8490
same,outcome,[12],inactive
same,z-score,[8],1.07 (inactive) and 2.13 (inactive)
CC(C)(C)NCC(O)COc1cccc2[nH]c(=O)[nH]c12 (stereo unspecified),period change,[9],-0.075 h (inactive)
same,inhibition,[10],-3% (inactive)
same,fluorescence ratio (interference),[11],1 (inactive)
same,remaining activity,[3],89.1% (inactive)
same,fold change,[4]; [13],0.952 (inactive) and 0.913 (inactive)
same,fold change,[4]; [14],1.58 and 1.07
same,cell count,[4]; [15],9940 and 8700
same,cell count,[4]; [16],10400 and 9520
same,outcome,[12],inactive
same,z-score,[8],0.24 (inactive) and 0.505 (inactive)
CCCCCCN(CCCCCC)C(=O)Cc1c(-c2ccc(F)cc2)[nH]c2ccccc12,period change,[9],-0.08 h (inactive)
same,inhibition,[10],1% (inactive)
same,fluorescence ratio (interference),[11],1 (inactive)
same,remaining activity,[3],100% (inactive)
same,fold change,[4]; [13],1.29 (inactive) and 0.933 (inactive)
same,fold change,[4]; [14],1.15 and 0.997
same,cell count,[4]; [15],5020 and 4030
same,cell count,[4]; [16],3880 and 4320
same,outcome,[12],inactive
same,z-score,[8],-1.04 (inactive) and -1.23 (inactive)
CC(C)(CO)Cc1cc(C(C)(C)C)c(O)c(C(C)(C)C)c1,period change,[9],0.05 h (inactive)
same,inhibition,[10],0% (inactive)
same,fluorescence ratio (interference),[11],1 (inactive)
same,remaining activity,[3],101% (inactive)
same,fold change,[4]; [13],1.04 (inactive) and 0.971 (inactive)
same,fold change,[4]; [14],1.88 and 0.81
same,cell count,[4]; [15],7090 and 8690
same,cell count,[4]; [16],6800 and 8950
same,outcome,[12],inactive
same,z-score,[8],-1.4 (inactive) and -0.73 (inactive)
CN=c1nc(-c2ccccc2)n(-c2ccccc2)s1,period change,[9],-0.055 h (inactive)
same,inhibition,[10],8% (inactive)
same,fluorescence ratio (interference),[11],1 (inactive)
same,remaining activity,[3],118% (inactive)
same,fold change,[4]; [13],0.91 (inactive) and 0.922 (inactive)
same,fold change,[4]; [14],1.06 and 0.764
same,cell count,[4]; [15],3550 and 4090
same,cell count,[4]; [16],3900 and 4440
same,outcome,[12],inactive
same,z-score,[8],-1.38 (inactive) and -0.73 (inactive)
Clc1ccc(N2CCN(Cc3c[nH]c4ncccc34)CC2)cc1,period change,[9],0.105 h (inactive)
same,inhibition,[10],12% (inactive)
same,fluorescence ratio (interference),[11],1 (inactive)
same,remaining activity,[3],95.2% (inactive)
same,fold change,[4]; [13],1.07 (inactive) and 0.896 (inactive)
same,fold change,[4]; [14],0.721 and 0.794
same,cell count,[4]; [15],9090 and 6380
same,cell count,[4]; [16],8470 and 7120
same,outcome,[12],inactive
same,z-score,[8],-0.965 (inactive) and -1.05 (inactive)
O=C(O)c1cc(=O)c2c(Cl)cc(Cl)cc2[nH]1,period change,[9],-0.065 h (inactive)
same,inhibition,[10],-1% (inactive)
same,fluorescence ratio (interference),[11],1 (inactive)
same,remaining activity,[3],90.4% (inactive)
same,fold change,[4]; [13],0.981 (inactive) and 0.957 (inactive)
same,fold change,[4]; [14],0.527 and 0.88
same,cell count,[4]; [15],10000 and 8540
same,cell count,[4]; [16],10200 and 8930
same,outcome,[12],inactive
same,z-score,[8],0.135 (inactive) and -0.315 (inactive)

# Reference: PubChem BioAssay
